This is a sample that favours compounds with a hit; in the whole collection about 18% have one here.
DT40 TDP1 CPT = DT40-hTDP1 cell growth loss with CPT; chicken DT40 Tdp1-/-;hTDP1 cells + 20 nM CPT, ATP luminescence, 48 h; Potency, µM (highest dose often 46.2 µM), most hits filed as inhibitors; 420,000 tested, 12% active; AID 686979; note: nearly all actives have a fitted effect of over 55% in size
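Cell growth measured by CellTiter-Glo luminescence after a minimum 48 h, 37 C compound exposure with 20 nM CPT in Tdp1-knockout DT40 cells stably expressing hTDP1, seeded 400/well; qHTS titration format.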
IL1B secr inh = blocks inflammasome-driven IL-1 beta release | THP-1 LPS/ATP IL-1B secretion, AlphaLISA, 16 h; stronger effect = lower value | activity change, % at 57.5 µM | 360,000 tested, 4.7% active | AID 743279; in the data active = activity change below about -50%; inconclusive = mostly about -30% to -49%
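Secreted IL-1B measured by AlphaLISA bead assay after 16 h compound exposure of THP-1 cells; compounds (final up to 57.5 uM) added 1 h before LPS (250 ng/mL) and ATP (1.25 mM) stimulation; lower signal means less secretion.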
DT40 TDP1 no CPT = qHTS for Inhibitors of human tyrosyl-DNA phosphodiesterase 1 (TDP1): qHTS in cells in absence of CPT. 420,000 tested, 15% active. AID 686978, 2013. DT40 Tdp1-/- hTDP1 cells, no CPT, ATP luminescence, 48 h. Potency, µM (highest dose often 46.2 µM), usual class: inhibitors; note: nearly all actives have a fitted effect of over 55% in size
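Seeded 400 DT40-hTDP1 cells/well (vehicle DMSO, no 20 nM CPT); pinned compounds; ≥48 hr at 37 °C; CellTiter-Glo luminescence as viability measure.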
Six1-Eya2 inh = inhibitors of human Six1/Eya2 interaction. Q15475+O00167. AlphaScreen GST-Six1/His-Eya2 binding, biochemical; stronger effect = lower value. activity change, % (concentration not given with the values). 360,000 tested, 0.56% active. AID 651725; in the data active = activity change below about -65%; inconclusive = mostly about -30% to -63%
Target sequence (O00167 whole entry, looked up): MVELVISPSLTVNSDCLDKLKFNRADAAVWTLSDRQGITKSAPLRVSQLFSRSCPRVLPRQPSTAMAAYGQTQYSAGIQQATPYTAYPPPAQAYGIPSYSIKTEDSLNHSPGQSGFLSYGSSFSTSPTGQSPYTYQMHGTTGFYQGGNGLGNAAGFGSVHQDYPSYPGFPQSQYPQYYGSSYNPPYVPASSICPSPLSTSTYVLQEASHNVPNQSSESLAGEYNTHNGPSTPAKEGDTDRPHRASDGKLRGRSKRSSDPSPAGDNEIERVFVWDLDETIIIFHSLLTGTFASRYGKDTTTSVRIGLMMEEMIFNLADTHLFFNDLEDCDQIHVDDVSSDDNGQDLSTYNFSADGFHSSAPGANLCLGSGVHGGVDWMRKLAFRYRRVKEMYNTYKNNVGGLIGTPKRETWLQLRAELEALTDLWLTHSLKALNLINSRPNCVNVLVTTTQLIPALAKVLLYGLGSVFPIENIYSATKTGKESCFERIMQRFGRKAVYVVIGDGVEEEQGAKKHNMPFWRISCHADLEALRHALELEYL
Target sequence (Q15475 whole entry, looked up): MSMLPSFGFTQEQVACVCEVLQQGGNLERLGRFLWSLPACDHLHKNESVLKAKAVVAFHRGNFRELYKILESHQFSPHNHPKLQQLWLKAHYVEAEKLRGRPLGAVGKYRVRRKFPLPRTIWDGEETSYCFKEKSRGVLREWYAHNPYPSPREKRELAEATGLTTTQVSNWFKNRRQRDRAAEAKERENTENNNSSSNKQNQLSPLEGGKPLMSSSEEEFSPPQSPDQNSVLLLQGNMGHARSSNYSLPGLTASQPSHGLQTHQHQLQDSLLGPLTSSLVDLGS
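GST-Six1 + His-Eya2 (5X stock: 250/500 nM); Tris pH 8.0, 300 mM NaCl, 0.05% BSA, 0.02% Tween 20; GSH donor/Ni acceptor beads; 1 h 37 °C dark; AlphaScreen readout.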
CtBP-E1A inh = inhibitors of CtBP/E1A interaction | AlphaScreen GST-E1A/His-CtBP binding, 1536-well; stronger effect = lower value | activity change, % (concentration not given with the values) | 340,000 tested, 0.49% active | AID 651724; in the data active = activity change below about -65%; inconclusive = mostly about -30% to -63%
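In 5 uL wells, 23 nL compound meets equimolar GST-E1A and His-CtBP (5X stock 125 nM each) for 2 h, 37 °C. Beads (5X, 50 ug/mL) then 1 h, 37 °C, dark.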
TDP1 block = TDP1 (human) enzyme inhibition. recombinant TDP1, AlphaScreen DNA substrate cleavage. Potency, µM (doses to about 130 µM), usual class: inhibitors. 350,000 tested, 0.28% active. AID 485290; note: nearly all actives have a fitted effect of over 40% in size
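AlphaScreen read-out: signal falls as enzyme removes the 3' tyrosine-FITC from a 5'-biotinylated DNA oligo (15 nM, 5 min, RT). Enzyme was E. coli-made recombinant Tdp1 at 1 nM, exposed to compound for 15 min beforehand; beads 10 ug/ml, 10 min.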
Hits are given with their value; 0 = inactive; ? = inconclusive; - = not tested or not shown. Unless noted, calls come from the whole dose curve; as a rule, active = well fitted curve in the direction sought with a large enough effect; inconclusive = small, poorly fitted or top-dose-only effect, or another doubt; inactive = no such curve, though single readings can be large; an effect the other way counts as inactive or inconclusive.

SMILES	DT40 TDP1 CPT	IL1B secr inh	DT40 TDP1 no CPT	Six1-Eya2 inh	CtBP-E1A inh	TDP1 block
CCOC(=O)C1(Cc2cccc(Cl)c2)CCCN(C(=O)c2ccc(COC)s2)C1 (centres undefined)	23µM	?	21µM	0	0	0
CCc1cccc(CC)c1N(COC)C(=O)Cn1c(CO)nc2ccccc21	?	0	?	0	0	0
CNC(=O)CSc1nnc(-c2ccccn2)n1Cc1ccco1	0	0	0	0	0	0
O=C(NCc1ccccc1)C(=O)NCC1COc2ccccc2O1 (centres undefined)	2.9µM	0	2.6µM	0	0	0
Cc1ccc(-c2csc(NC(=O)c3c(C)noc3C)n2)s1	5.17µM	0	4.11µM	0	0	0
C=CC1=C(C)/C(=C/c2[nH]c(Cc3[nH]c(/C=C4\NC(=O)C(C)=C4C=C)c(C)c3CCC(=O)O)c(CCC(=O)O)c2C)NC1=O	0	-	0	-	-	-
COc1ccc(NC(=O)C(NC(=O)c2ccccc2)C(C)C)cc1 (centres undefined)	0	0	0	0	0	0
Cc1ccc(S(=O)c2snnc2C)cc1 (centres undefined)	0	0	0	0	0	-
O=c1c2c(nc3c(-c4ccc(Cl)cc4)c[nH]n13)CCC2	2.3µM	0	4.6µM	0	-	0
COC(=O)CSc1nc2ncc(Cl)cc2[nH]1	0	0	0	0	0	0
COC(=O)c1sc(NC(=O)CSc2nncs2)c(C(=O)OC)c1C	0	0	0	0	0	0
COc1ccc2nc(N/C(N)=N/C(=S)Nc3ccccc3)nc(C)c2c1	25.9µM	-86.5	8.2µM	0	-	0
COc1ccc(/C=C/C(=O)NCC2COc3ccccc3O2)c(OC)c1 (centres undefined)	0	-59	?	0	0	0
COc1ccc(NC(=O)c2cccc(Cn3cc(Br)c([N+](=O)[O-])n3)c2)c(C)c1	?	0	18µM	0	-	0
N=c1n(CCN2CCCCC2)c2ccccc2n1CC(O)COc1ccccc1 (centres undefined)	18.4µM	-55.5	14.6µM	0	0	0
CC(=O)Nc1ccc(CNc2nc3cc(-c4ccccc4C)sc3c(=O)n2C)cc1	?	0	?	0	0	-
O=C(CN(Cc1ccccc1Cl)C(=O)CCC(=O)Nc1nccs1)NCC1CCCO1 (centres undefined)	0	0	0	0	0	0
c1ccc(-c2cn(-c3ccccc3)c3ncnc(N4CCN(c5ccccc5)CC4)c23)cc1	?	-	?	-	-	0
CC(=O)Oc1cccc(C(=O)Nc2ccc3c(c2)C(=O)N(CC2CCCO2)C3=O)c1 (centres undefined)	0	0	0	0	0	0
CCn1cc(/C=C/C(=O)Nc2ccn(Cc3c(F)c(F)cc(F)c3F)n2)cn1	?	0	12µM	0	0	0
c1cc(-c2cc3nc(NC4CCCCC4)ccn3n2)ccc1OCCN1CCOCC1	3.26µM	-76.4	3.26µM	0	0	-
O=C(Nc1ccn(CCCN2CCN(Cc3ccc(F)cc3)CC2)c(=O)n1)OCc1ccccc1	21µM	0	15µM	0	0	-
Cc1cccnc1C(NC(=O)C1CCN(Cc2ccc(Cl)cc2)CC1)c1ccccc1 (centres undefined)	16µM	?	16µM	0	0	-
C=CCn1c(SCC(=O)c2[nH]c(C)c(C(=O)OC)c2C)nc2scc(-c3ccc(OC)c(OC)c3)c2c1=O	16µM	0	8.2µM	0	0	0
CC1CN=C2C(C(=O)Nc3ccccc3)=C(O)CC(c3ccccc3)N21 (centres undefined)	?	0	23µM	0	0	0
SMILES	DT40 TDP1 CPT	IL1B secr inh	DT40 TDP1 no CPT	Six1-Eya2 inh	CtBP-E1A inh	TDP1 block
Fc1ccc(-c2nc3ccc(Cl)cn3c2Cc2ccccc2)cc1	?	0	?	0	0	-
COc1cc2c(cc1NC(=O)/C=C/c1cc(OC)c(OC)c(OC)c1)oc1ccccc12	21µM	0	15µM	0	0	0
C#CCSc1nnnn1-c1cccc(Cl)c1	0	0	0	0	0	0
Brc1ccc2ncnc(NCc3ccco3)c2c1	21µM	0	18µM	0	0	0
Cc1ccc(N2CCN(C(=O)c3[nH]c(C(F)(F)F)nc3-c3ccccc3)CC2)cc1	?	0	?	0	0	-
CC(C)C1C(=O)N(Cc2cn(CCC3OCCCO3)nn2)CCS(=O)(=O)N1Cc1ccc(-c2ccncc2)cc1 (centres undefined)	?	0	?	0	0	-
Cc1nc(Nc2ccc3c(c2)OCCO3)c2oc3ccccc3c2n1	?	-84	21µM	0	0	0
CCN(CC)c1nc(C#N)nc(N2CCOCC2)n1	10µM	-	10µM	-	-	0
CN1C(=O)c2ccccc2N(C)C1c1ccc2c(c1)OCO2 (centres undefined)	0	0	?	0	0	0
CCc1ccccc1Nc1nn2c(=O)c3ccc(C(=O)NC(C)C)cc3nc2s1	0	-	0	-	-	0
CC(C)(C)OC(=O)CC[C@@H](C(=O)N1CCN(C(=O)OC(C)(C)C)CC1)n1cc(C(Cc2ccc(O)cc2)NC(=O)OC(C)(C)C)nn1 (some centres undefined)	18µM	0	16µM	0	0	0
Nc1nc(=S)c2ncn(C3CCCCC3)c2[nH]1	0	0	0	?	0	-
CCCCNC(=O)C12CCC(C)(C(=O)C1Br)C2(C)C (centres undefined)	0	0	0	0	0	0
Cc1cnc(-n2ncc(C(=O)NCC(C)(C)N3CCOCC3)c2C(C)C)nc1-c1ccc(F)cc1	0	-	0	-	-	-
CC1(C(=O)NC2CCCCC2)CCC(=O)N1Cc1cccs1 (centres undefined)	0	0	0	0	0	0
O=C(O)Cc1sc(Nc2ccc(C(=O)O)cc2)nc1-c1ccccc1	0	-	0	-	-	0
CC1=CC(C)(C)N(C(=O)CN2C(=O)c3ccccc3C2=O)c2ccc(C)cc21	?	0	0	0	0	0
Cc1csc2nc(COC(=O)c3cccc(NC(=O)COc4ccc(Cl)cc4)c3)cc(=O)n12	0	-	0	-	-	0
Cc1cccc(N2CCN(C(=O)c3cccc(-n4c(C)nc5cccnc54)c3)CC2)c1C	7.31µM	-	5.8µM	-	-	0
CCOC(=O)C1=C(C)NC(C)=C(C(=O)OCC)C1c1cn(-c2ccccc2)nc1-c1ccco1	0	0	?	0	0	0
CC(C)(C)OC(=O)C(Cc1ccc(OC(C)(C)C)cc1)NC(=O)CNC(=O)OCc1ccccc1 (centres undefined)	16µM	-71	12µM	0	0	0
COc1cc2c(cc1NC(=O)CN(C)Cc1cccc(OC)c1OC)oc1ccccc12	21µM	0	13µM	0	0	0
CCn1c(SCC(=O)Nc2cc(OC)ccc2OC)nnc1C1CCCCC1	29µM	0	0	0	0	0
O=C(c1ccccc1)N1CCCCC1CCN1CCCCC1 (centres undefined)	0	-	0	-	-	0
COc1ccc(/C=N/NC(=S)Nc2ccccc2)cc1COc1ccc(Br)cc1	15µM	0	?	0	0	-

Assay outcomes deposited in PubChem by National Center for Advancing Translational Sciences (NCATS).
